Screen size: about 6,200 compounds; about 2,900 (47%) were called active. Rule as the data show it: active = inhibition above about 50%; inactive = the rest. So high a share suggests a set chosen from earlier hits. Some of the results follow.
experiment: Mycobacterium tuberculosis growth inhibition, primary screen (AID 1259343); settings: inhibition: at 10 µM, active compounds read high; outcome: 10 uM

Structure (SMILES)	inhibition
CC1(C(=O)Nc2nc(-c3cccc(Cl)c3)ns2)CCOCC1	89.4% (active)
O=c1[nH]c2ccccc2n1CCCSc1nnc(COc2ccccc2Cl)o1	42.5% (inactive)
CCc1ncc(CN2CCC(C(=O)Nc3ccc(Oc4ccccc4F)cc3)CC2)cn1	86.1% (active)
Cc1cc(Oc2ccc3c(C4CC4)noc3n2)ccc1F	58.7% (active)
C1=C(CCNc2nncc(-c3ccccc3)n2)CCCC1	61.1% (active)
Oc1ccccc1Oc1ccc(Oc2ccccc2O)cc1	25.7% (inactive)
Cn1c(Cl)cnc1C1CC(c2cc(Cl)ccc2O)=NN1 (configuration not stated)	101% (active)
COC(=O)CSCCOc1ccc(OCCSCC(=O)OC)cc1	88.5% (active)
Cc1ccc(C)c(-c2csc(NC(=O)c3cccs3)n2)c1	42.1% (inactive)
Clc1cnc(NN=Cc2cccs2)c(Cl)c1	-11.6% (inactive)
CCOC(=O)c1sc(N)c(C(=O)OCC)c1C	32.7% (inactive)
O=[N+]([O-])c1cc(Br)c(O)c(Br)c1	98.7% (active)
O=S(=O)(NCC1(c2ccccc2)CC1)N1CCCCCC1	16.5% (inactive)
O=C(O)c1cc[c]([Hg][Cl])cc1	33.6% (inactive)
CN1/C(=C/C(=O)Nc2ccc(Cl)cc2)C(C)(C)c2ccccc21	1.72% (inactive)
CCN(CC)S(=O)(=O)c1ccc(C(=O)Nc2nc(-c3ccccc3)cs2)cc1	35.8% (inactive)
COc1ccc(CN2N=NC3C(=O)N(c4ccc(OC)c(Cl)c4)C(=O)C32)cc1 (configuration not stated)	83.8% (active)
Cc1sc(C(=O)N2CCOC(C(N)=O)C2)cc1-c1ccc(F)cc1 (configuration not stated)	5.13% (inactive)
CCOC(=O)C(C#N)=Cc1cn(CCC#N)nc1-c1ccc(Br)cc1	-13.1% (inactive)
COc1ccc(-c2c(C)noc2-c2ccc(OC)cc2O)cc1	16.2% (inactive)
CCNC(=O)CCC(=O)Nc1ccc(OC2CCCC2)c(F)c1	92.8% (active)

Structure (SMILES)	inhibition
CCn1nnc2c(=O)n(CC(=O)c3ccc(OC)cc3)cnc21	77.2% (active)
Cc1ccc(NCCOc2ccccc2F)cc1-n1cnnn1	54.8% (active)
COc1ccc(CN(C)C2CC(=O)N(c3c(C)cccc3C)C2=O)c(OC)c1 (configuration not stated)	101% (active)
O=C(c1ccccc1)n1sc(=O)c2ccccc21	61.1% (active)
COc1ccc(OCCNc2ccccc2-c2nn[nH]n2)cc1	22.1% (inactive)
C/C(Cl)=C\COc1cc(C)nc2ccc(Br)cc12	99.8% (active)
O=S(=O)(Nc1ccc(Br)cc1Br)c1ccc(Cl)s1	86.1% (active)
CCCSc1nnc(NCc2ccc(OC)cc2)s1	33.5% (inactive)
N#CC(=Cc1cccc2ccccc12)c1nc(C2CC2)cs1	96.1% (active)
Cc1cc2nc(CN(C)Cc3nc(Cc4cccc(C(F)(F)F)c4)no3)[nH]c2cc1C	inactive
O=C(CCl)Nc1ccc(OC(F)F)c(Cl)c1	86.6% (active)
O=C(NN=CC(Br)=Cc1ccccc1)c1cnccn1	-13.9% (inactive)
COCC1CCCN(c2nncc(-c3ccc(Cl)cc3)n2)C1 (configuration not stated)	9.94% (inactive)
COC(=O)c1cc(C)nc(N(C)C)c1C(=O)OC	-14.7% (inactive)
COCCc1noc(C2CC2c2ccc(C)s2)n1 (configuration not stated)	90.7% (active)
COc1ccc(CN(Cc2ccco2)CC(O)COc2ccc(Cl)cc2)cc1 (configuration not stated)	6.76% (inactive)
Cc1c(-c2ccccc2)sc2ncn(CC(=O)N3CCCCC3C)c(=O)c12 (configuration not stated)	48.6% (inactive)
Cc1ccc(C)c(Oc2cc(-n3ncc(Cl)c(Cl)c3=O)nc(C)n2)c1	101% (active)
Cc1cc2n(c1)CCn1c(C)ccc1-2	-18.7% (inactive)
O=c1cc(CSc2cccc[n+]2[O-])c2c(ccc3ccccc32)o1	102% (active)
CN(CCNc1ccc2c(c1)C(=O)CCC2)c1ccccc1	75.6% (active)

Structure (SMILES)	inhibition
CCC(C(=O)Nc1cc(C2CC2)nn1-c1nc(C)cc(=O)[nH]1)c1ccccc1 (configuration not stated)	100% (active)
C=CS(=O)(=O)Oc1ccccc1	78.9% (active)
Cc1cc(N)n(-c2nc3c(cnn3-c3ccccc3)c(=O)[nH]2)n1	5.14% (inactive)
COc1cccc(-c2cc(CC(=O)NC3CCCC3)no2)c1	19.6% (inactive)
N#Cc1cccc(CSc2nnc(-c3cccc(Br)c3)o2)c1	5.74% (inactive)
COC(=O)c1ccc(NC(=O)Cc2cc(-c3cc4ccccc4o3)on2)cc1	84% (active)
Cc1ccc2cccc(OCCCOc3ccc(C)c(C)c3)c2n1	-21.9% (inactive)
COc1ccc(NC(=O)c2ccc3c(c2)CCCC3)c(OC)c1	10.4% (inactive)
CC1N(C)c2ccc(C=C(C#N)C#N)cc2C1(C)C (configuration not stated)	-15.1% (inactive)
O=C(NCC1CC1)c1cc(-c2ccc(Br)cc2)n[nH]1	2.7% (inactive)
CN(C(=O)CSc1nc2sc3c(c2c(=O)[nH]1)CCCC3)C1CCCCC1	93.2% (active)
COc1ccc2c(c1)CC(C(=O)N(C)Cc1ccco1)CO2 (configuration not stated)	-34.5% (inactive)
COc1ccc(/C=C/CN2CCCC(CO)(Cc3cccc(Cl)c3)C2)cc1 (configuration not stated)	inactive
Cc1cccc(SC2CCN(c3nncc(-c4ccccc4)n3)CC2)c1	32.6% (inactive)
CCCCCCNC(=O)n1cc(F)c(=O)[nH]c1=O	97% (active)
Cc1ccc(S(=O)(=O)c2nnc(-c3ccccc3)s2)cc1	58.3% (active)
CC(c1ccc(Cl)cc1)N(C)C(=O)c1ccc[nH]1 (configuration not stated)	-3.09% (inactive)
Nc1ccccc1Cc1ccc(O)cc1	30.5% (inactive)
CCN(CC)[P+](N(C)Cc1ccco1)(N(CC)CC)N(CC)CC	30.8% (inactive)
CC(=O)Nc1ccc(NC(=O)Cn2nc(C)c([N+](=O)[O-])c2C)cc1	92.6% (active)

Reference: PubChem BioAssay AID1259343 (VanderVen Lab, College of Veterinary Medicine, Cornell …, 2017)
